Source: the supplement of paper PMC6555819

Legend:
Experiment in all cases: PBM binding z-score (relative to random genomic background probes); higher = stronger binding; sequences stand for … in GC…GCGATTGACAGCGTAGAATGAAGG
[1] = test system: FXR:RXRa (NR concentration 270 nM, RXRa partner concentration 90 nM)
How it was run: (§1)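 Binding z-scores take random background probes as their reference. They come from custom Agilent 4×180K protein-binding microarrays incubated 1 h with ligand-free nuclear receptor dimers, with antibodies against each partner (one per run) detecting binding. Scanned fluorescence was regression-normalized.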

[2] = test system: LXRa:RXRa (NR concentration 270 nM, RXRa partner concentration 90 nM)
How it was run: as §1

[3] = test system: LXRa homodimer (NR concentration 270 nM)
How it was run: as §1

[4] = test system: LXRb:RXRa (NR concentration 270 nM, RXRa partner concentration 90 nM)
How it was run: as §1

[5] = test system: LXRb homodimer (NR concentration 270 nM)
How it was run: as §1

[6] = test system: PPARa:RXRa (NR concentration 270 nM, RXRa partner concentration 90 nM)
How it was run: as §1

[7] = test system: PPARg:RXRa (NR concentration 180 nM, RXRa partner concentration 90 nM)
How it was run: as §1

[8] = test system: PPARg:RXRa 270nM:90nM, anti-RXR (NR concentration 270 nM, RXRa partner concentration 90 nM)
How it was run: as §1

[9] = test system: PPARg:RXRa 30nM:10nM, anti-RXR (NR concentration 30 nM, RXRa partner concentration 10 nM)
How it was run: as §1

[10] = test system: PPARg:RXRa 90nM:30nM, anti-RXR (NR concentration 90 nM, RXRa partner concentration 30 nM)
How it was run: as §1

[11] = test system: PPARg:RXRa DBDmut IVT, anti-RXR (DBD mutation: RXRa K156A/R161A, NR concentration 270 nM, RXRa partner concentration 90 nM)
How it was run: as §1

[12] = test system: PPARg:RXRa IVT, anti-PPARg (NR concentration 270 nM, RXRa partner concentration 90 nM)
How it was run: as §1

[13] = test system: PPARg DBDmut IVT, anti-PPARg (DBD mutation: PPARg1 K132A/R137A, NR concentration 270 nM)
How it was run: as §1

[14] = test system: PPARg homodimer (NR concentration 180 nM)
How it was run: as §1

[15] = test system: PXR:RXRa (NR concentration 270 nM, RXRa partner concentration 90 nM)
How it was run: as §1

[16] = test system: PXR homodimer (NR concentration 270 nM)
How it was run: as §1

[17] = test system: RARa:RXR (NR concentration 270 nM, RXRa partner concentration 90 nM)
How it was run: as §1

[18] = test system: RARa homodimer (NR concentration 270 nM)
How it was run: as §1

[19] = test system: RARb:RXRa (NR concentration 270 nM, RXRa partner concentration 90 nM)
How it was run: as §1

Row | Sequence | PBM binding z-score [1] | PBM binding z-score [2] | PBM binding z-score [3] | PBM binding z-score [4] | PBM binding z-score [5] | PBM binding z-score [6] | PBM binding z-score [7] | PBM binding z-score [8] | PBM binding z-score [9] | PBM binding z-score [10] | PBM binding z-score [11] | PBM binding z-score [12] | PBM binding z-score [13] | PBM binding z-score [14] | PBM binding z-score [15] | PBM binding z-score [16] | PBM binding z-score [17] | PBM binding z-score [18] | PBM binding z-score [19]
1 | CGAACTAGGTCACCAGTACAGTGAAGAGGTTGGA | 3.77 | 2.35 | 0.174 | 1.82 | 0.0155 | 4.77 | 8.77 | 7.17 | 5.27 | 6.88 | 8.41 | 8.76 | 1.75 | 2.54 | 1.59 | -0.139 | 2.65 | 0.527 | 3.98
2 | CGATCTAGGTCACCAGGACAGTGAAGAGGTTGGA | 3.81 | 2.39 | 0.00222 | 1.59 | -0.455 | 4.81 | 8.42 | 6.67 | 4.33 | 6.26 | 8.32 | 8.59 | 0.925 | 1.88 | 1.46 | -0.089 | 2.44 | -0.0617 | 4.03
3 | ATATGTAGGTTAGGGTCATTGAGAAAGTAGGGAA | 4.91 | 4.11 | 1.17 | 4.32 | 2.74 | 5.89 | 7.58 | 6.31 | 4.39 | 5.93 | 6.25 | 6.47 | 1.4 | 2.67 | 4.2 | 1.72 | 4.69 | 2.38 | 3.59
4 | ATATGTAGGTTAGGGTCCTTCAGAAAGTAGGGAA | 0.884 | 0.754 | 0.168 | 1.21 | 0.702 | 3.14 | 4.35 | 3.79 | 1.56 | 2.95 | 6.21 | 6.11 | 1.93 | 1.37 | 0.573 | 0.477 | 0.72 | 0.953 | 1.03
5 | CGAACTAGGTCCAAGGACAGTGAAAGGCGACGTA | -0.44 | -0.748 | -0.421 | -0.931 | -1.24 | 0.459 | 1.53 | 2.19 | 0.583 | 1.69 | 0.968 | 1.2 | -0.593 | -0.32 | -0.326 | -0.337 | -0.0342 | -0.625 | 0.398
6 | CGAACTAGGTCAAACGACAGTGAAAGGCGACGTA | 4.81 | 2.87 | 0.0143 | 2.12 | 0.102 | 5.14 | 8.27 | 6.9 | 5.2 | 7.3 | 8.02 | 8.26 | 0.569 | 1.9 | 1.19 | -0.315 | 2.13 | 0.265 | 3.7
7 | CGAACTAGGTCAAAGGACAGCGAAAGGCGACGTA | 4.22 | 2.78 | -0.185 | 1.94 | -0.366 | 5.76 | 10.8 | 8.88 | 9.93 | 10.3 | 8.31 | 8.46 | 0.805 | 1.59 | 1.22 | -0.642 | 2.66 | 0.165 | 3.93
8 | ATATGTAGGTTAGGGACATTCAGAAAGTAGGGAA | 0.703 | 0.638 | 0.29 | 0.442 | 0.526 | 2.39 | 3.98 | 2.82 | 1.2 | 2.33 | 6.18 | 5.89 | 1.59 | 0.688 | 0.115 | 0.777 | 0.618 | 1.69 | 1.04
9 | CGAACTAGGTCACCAGGACAGGGAAGAGGTTGGA | 4.04 | 2.49 | -0.0204 | 1.64 | -0.262 | 5.11 | 8.73 | 6.89 | 4.68 | 6.72 | 8.23 | 8.76 | 5.57 | 4.22 | 1.22 | 0.127 | 2.58 | 0.696 | 4.13
10 | ATATGTAGGTTAGGGTCTTTCAGAAAGTAGGGAA | 1.38 | 0.75 | 0.422 | 1.37 | 1.11 | 3.21 | 4.93 | 3.87 | 1.72 | 3.03 | 6.29 | 6.62 | 2.64 | 2.25 | 0.93 | 1.06 | 1.2 | 1.44 | 0.945
11 | CGAACTAGGGCACCAGGACAGTGAAGAGGTTGGA | -0.211 | -0.347 | -0.377 | -0.672 | -1.24 | 2.31 | 4.04 | 3.54 | 1.13 | 2.7 | 7.2 | 6.94 | -0.192 | 0.184 | -0.709 | -0.309 | -0.404 | -1.02 | 1.42
12 | CGAACTAGGTCACCAGGACAGCGAAGAGGTTGGA | 3.93 | 2.11 | -0.245 | 1.55 | -0.88 | 4.91 | 8.61 | 6.98 | 4.85 | 6.78 | 7.82 | 8.67 | 0.871 | 2.15 | 1.34 | -0.232 | 2.32 | 0.196 | 4.21
13 | ATATCTAGGTTAGGGTCATTCAGAAAGTAGGGAA | 4.54 | 4.26 | 1.73 | 4.39 | 2.24 | 5.65 | 7.73 | 6.5 | 4.33 | 6.58 | 6.71 | 6.95 | 2.23 | 3.98 | 4.33 | 2.01 | 4.78 | 2.98 | 3.43
14 | ATATGTAGGTAAGGGTCATTCAGAAAGTAGGGAA | 4.33 | 4.17 | 1.56 | 4.24 | 1.45 | 5.52 | 7.89 | 6.82 | 4.58 | 6.85 | 5.88 | 6.35 | 2.93 | 3.52 | 3.78 | 1.25 | 4.55 | 2.02 | 3.61
15 | ATATGTAGGTTAGGGCCATTCAGAAAGTAGGGAA | 0.671 | 0.708 | 0.2 | 0.722 | 0.503 | 2.71 | 3.6 | 3.2 | 1.06 | 2.58 | 6.52 | 5.91 | 1.97 | 1.54 | 0.501 | 0.512 | 0.535 | 0.865 | 1.35
16 | CGTACTAGGTCACCAGGACAGTGAAGAGGTTGGA | 3.85 | 2.7 | 0.154 | 2.01 | -0.0806 | 4.67 | 7.91 | 6.32 | 3.8 | 5.83 | 7.9 | 8.08 | 4.96 | 3.11 | 1.53 | 0.369 | 2.86 | 0.557 | 4.19
17 | CGAACTAGGTCAAAGGATAGTGAAAGGCGACGTA | 3.37 | 2.22 | -0.4 | 1.58 | -0.272 | 4.93 | 8.97 | 7.71 | 6.95 | 8.35 | 8.11 | 8.26 | 0.867 | 1.36 | 1 | -0.152 | 1.9 | 0.167 | 3.62
